Consider 23 compounds from PubChem BioAssay (NCATS).

Results filed as inconclusive are left out. Calls of active or inactive are those of the source. The call rests on the fitted dose curve; in most records, active means well fitted inhibition curve with a large enough effect; inconclusive means small, poorly fitted or top-dose-only effect; inactive means flat fitted curve, though single readings scatter.

Assay in all cases: qHTS profiling for inhibitors of Plasmodium falciparum proliferation (AID 504749); further: nearly all actives have a fitted effect of over 60% in size
Common to all, as to settings: P. falciparum in erythrocytes, SYBR Green DNA, 72 h; series mostly up to 28.7 µM
(In general: Quantitative high-throughput screening tests each substance at several concentrations.)

The subject of one experiment is C2A. In outline: (§1)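 Infected RBCs, 0.3% parasitemia/2.5% Hct final; cpd 72 h, 37 C, 5% CO2; lysis buffer with saponin/triton/SYBR Green I, o/n RT dark; FI 485/535; norm. to artemisinin (0.29 uM) and DMSO.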
The next experiment concerns CP185. An outline of the steps: as §1
The next experiment relates to CP191. An outline of the steps: as §1
The next experiment deals with CP192. An outline of the steps:
as §1

Another experiment concerns CP194. In outline:
as §1

The next experiment concerns CP201. In outline: as §1
The next experiment has as its system CP203. An outline of the steps:
as §1

The subject of a further experiment is CP211. An outline of the steps: as §1
The test system of another experiment is CP215. An outline of the steps: as §1
In the next experiment the test system is CP217. In outline:
as §1
Potency means the concentration at half of the fitted maximal effect.

With `CN1C(CCl)Nc2cc(Cl)c(S(N)(=O)=O)cc2S1(=O)=O` (configuration not stated), the Potency entry in the experiment on C2A, with CP185, in the experiment on CP191, in the experiment on CP192, with CP194 and in the experiment with CP201 was “inactive” each time. For the same compound, the Potency result in the experiment on CP203, in the experiment with CP211, in the experiment with CP215 and in the experiment with CP217 was “inactive” throughout.
On to `CCN1CCC[C@H]1CNC(=O)c1c(OC)ccc(Br)c1OC`, for which the Potency entry with C2A, with CP185, with CP191, with CP192, in the experiment on CP194 and in the experiment on CP201 was “inactive” each time. The Potency entry in the experiment on CP203, in the experiment on CP211, with CP215 and with CP217 was “inactive” throughout.
In the case of `Clc1ccc2c(c1)CCc1cccnc1C2=C1CCNCC1`, the Potency entry in the experiment with C2A and in the experiment on CP185 was “inactive” in each case.
With `COC(=O)[C@@H]1CC2=CC(=O)CC[C@]2(C)[C@@]23O[C@@H]2C[C@@]2(C)[C@@H](CC[C@@]24CCC(=O)O4)[C@H]13`, the Potency result in the experiment with C2A, in the experiment with CP185, in the experiment on CP191, with CP192, with CP194 and with CP201 was “inactive” throughout. Besides, the Potency result in the experiment with CP203, in the experiment with CP211, with CP215 and with CP217 was “inactive” throughout.
Regarding `CCCCCC=CCC=CCCCCCCCC(=O)OCC`, the Potency entry with C2A, in the experiment with CP185, in the experiment with CP191, in the experiment with CP192, in the experiment with CP194 and in the experiment on CP201 was “inactive” each time. Moreover, the Potency result with CP203, in the experiment with CP211, in the experiment on CP215 and in the experiment on CP217 was “inactive” each time.
As to `C[C@]12CC[C@@H]3c4ccc(O)cc4CC[C@H]3[C@@H]1CC[C@@H]2O`, the Potency entry in the experiment on C2A, in the experiment on CP185, in the experiment on CP191, in the experiment with CP192, in the experiment with CP194 and in the experiment with CP201 was “inactive” in each case. Also, the Potency result with CP203, with CP211, with CP215 and in the experiment with CP217 was “inactive” in each case.
For `CCCCCCc1ccc(O)cc1O`, the Potency result with C2A, in the experiment on CP185, in the experiment with CP191, with CP192, in the experiment with CP194 and in the experiment with CP201 was “inactive” throughout. In addition, the Potency result in the experiment with CP203, with CP211, with CP215 and in the experiment with CP217 was “inactive” throughout.
For the compound `CCCCOc1ccc(C(=O)CCN2CCCCC2)cc1`, the Potency entry in the experiment with C2A, with CP185, in the experiment on CP191, in the experiment with CP192, in the experiment with CP194 and in the experiment with CP201 was “inactive” in each case. The Potency entry with CP203, in the experiment with CP211, with CP215 and in the experiment with CP217 was “inactive” throughout.
Regarding `COC1=CC(=O)C[C@@H](C)[C@]12Oc1c(Cl)c(OC)cc(OC)c1C2=O`, the Potency result with C2A, in the experiment on CP185, with CP191, in the experiment with CP192, in the experiment on CP194 and with CP201 was “inactive” throughout. Also, the Potency entry in the experiment on CP203, with CP211, in the experiment with CP215 and in the experiment on CP217 was “inactive” in each case.
Take `CCCCCCCCCCCCCCCC[N+](C)(C)CC`: the Potency is 3.55 µM (active) in the experiment with C2A; 3.98 µM (active) with CP185; 3.98 µM (active) with CP191; 4.78 µM (active) with CP192; 6.01 µM (active) in the experiment on CP194; 6.75 µM (active) in the experiment with CP201. The Potency with CP203 is 10.7 µM (active); in the experiment with CP211 it was 4.78 µM (active); in the experiment with CP215 it was 9.53 µM (active); with CP217, 5.62 µM (active).
As for `Nc1cc(Cl)c(NC2=NCCN2)c(Cl)c1`, the Potency result in the experiment with C2A, in the experiment on CP185, with CP191, with CP192, in the experiment with CP194 and with CP201 was “inactive” throughout. The Potency entry in the experiment with CP203, in the experiment with CP211, in the experiment on CP215 and in the experiment on CP217 was “inactive” each time.
Regarding `CC(C)(C)CC(C)(C)c1ccc(OCCOCC[N+](C)(C)Cc2ccccc2)cc1`, the Potency in the experiment with C2A is 3.16 µM (active); in the experiment on CP185 it was 3.55 µM (active); with CP191, 1.58 µM (active); with CP192, 4.26 µM (active); in the experiment with CP194 it was 3.79 µM (active); in the experiment on CP201, 4.78 µM (active). Further, the Potency in the experiment on CP203 was 4.78 µM (active); in the experiment on CP211, 4.26 µM (active); with CP215, 5.36 µM (active); with CP217, 4.47 µM (active).
As to `Oc1c(I)cc(I)c2cccnc12`, the Potency result in the experiment on C2A is “inactive”.
As for `CN1C2CCC1CC(OC(=O)c1c[nH]c3ccccc13)C2` (configuration not stated), the Potency result in the experiment on C2A, in the experiment on CP185, with CP191, with CP192, in the experiment on CP194 and in the experiment with CP201 was “inactive” throughout. Besides, the Potency entry with CP203, in the experiment on CP211, in the experiment with CP215 and in the experiment with CP217 was “inactive” in each case.
As for `CCN1CCCC1=O`, the Potency result in the experiment with C2A, in the experiment with CP185, in the experiment with CP191, with CP192, in the experiment on CP194 and in the experiment with CP201 was “inactive” throughout. Moreover, the Potency result in the experiment with CP203, with CP211, in the experiment with CP215 and in the experiment on CP217 was “inactive” in each case.
`CC(=O)OCC(=O)[C@@]1(OC(C)=O)[C@@H](C)C[C@H]2[C@@H]3C[C@H](F)C4=CC(=O)C=C[C@]4(C)[C@@]3(F)[C@@H](O)C[C@@]21C`: the Potency entry with C2A, in the experiment on CP185, with CP191, with CP192, in the experiment on CP194 and in the experiment with CP201 was “inactive” throughout. For the same compound, the Potency entry with CP203, in the experiment with CP211 and in the experiment with CP217 was “inactive” each time.
On to `O=C(O)c1cc2cc(Cc3cccnc3)ccc2o1`, for which the Potency result in the experiment with C2A, in the experiment with CP185, in the experiment on CP191, in the experiment with CP192, in the experiment on CP194 and in the experiment on CP201 was “inactive” in each case. The Potency entry in the experiment with CP203, with CP211, in the experiment with CP215 and with CP217 was “inactive” each time.
For the compound `CC(O)(P(=O)(O)O)P(=O)(O)O`, the Potency result in the experiment with C2A, with CP185, in the experiment on CP191, in the experiment on CP192, with CP194 and in the experiment with CP201 was “inactive” throughout. Besides, the Potency entry with CP203, with CP211, in the experiment with CP215 and in the experiment on CP217 was “inactive” in each case.
Turning to `Nc1ccc(/C=C/c2ccc(N)cc2S(=O)(=O)O)c(S(=O)(=O)O)c1`, the Potency result with C2A, with CP185, in the experiment with CP191, with CP192, in the experiment on CP194 and in the experiment on CP201 was “inactive” in each case. Moreover, the Potency result with CP203, with CP211, in the experiment with CP215 and in the experiment with CP217 was “inactive” each time.
For `C[C@H]1C[C@H]2[C@@H]3CCC4=CC(=O)C=C[C@]4(C)[C@@]3(Cl)[C@@H](O)C[C@]2(C)[C@@]1(O)C(=O)CO`, the Potency entry in the experiment with C2A, with CP185, with CP191, in the experiment with CP192, with CP194 and in the experiment with CP201 was “inactive” throughout. In addition, the Potency result in the experiment on CP203, in the experiment on CP211, with CP215 and with CP217 was “inactive” in each case.
For `CCCCN1CCCC1C(=O)Nc1c(C)cc(C)cc1C` (configuration not stated), the Potency result in the experiment on C2A, in the experiment with CP185, with CP191, in the experiment on CP192, with CP194 and in the experiment with CP201 was “inactive” in each case. Further, the Potency result in the experiment on CP203, in the experiment on CP211, in the experiment with CP215 and with CP217 was “inactive” in each case.
Consider `COc1c2occc2c(OC)c2c(=O)cc(C)oc12`, for which the Potency entry in the experiment on C2A, in the experiment with CP185, in the experiment with CP191, in the experiment on CP192, with CP194 and with CP201 was “inactive” each time. Further, the Potency entry in the experiment with CP203, with CP211, with CP215 and in the experiment on CP217 was “inactive” throughout.
As for `C1CCc2nnnn2CC1`, the Potency result with C2A, in the experiment with CP185, with CP191, in the experiment on CP192, with CP194 and in the experiment on CP201 was “inactive” in each case. In addition, the Potency entry with CP203, with CP211, in the experiment on CP215 and in the experiment on CP217 was “inactive” each time.
